Data: PubChem BioAssay (NCI)
This is part of a sample that, as a whole, favours compounds with a hit. Of some 79,000 tested, about 15% had one in any assay. Active and inactive are the calls of the source. Cut-off read from the data, not from the text of the source: active = growth inhibition above about 70%; inactive = the rest.

Columns and labels:
[1] = NCI Yeast Anticancer Drug Screen. Data for the rad50 strain (AID 155);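 note: 0% = growth of vehicle-only cultures of the same strain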; conditions: S. cerevisiae rad50 strain growth inhibition; at 50.0 µM; stronger effect = higher value
Procedure, shortened: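 Genetically altered yeast (DNA repair pathway); compound treatment; growth inhibition vs vehicle ctrl.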

[2] = NCI Yeast Anticancer Drug Screen. Data for the mec2-1 strain (AID 157); conditions: S. cerevisiae mec2-1 strain, at 50.0 µM, stronger effect = higher value
Procedure, shortened: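 Readout is yeast growth inhibition, normalised to vehicle-treated controls, in the mec2-1 strain exposed to compound.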

[3] = NCI Yeast Anticancer Drug Screen. Data for the sgs1 mgt1 strain (AID 161);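 note: 0% = growth of cultures given vehicle only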; conditions: S. cerevisiae sgs1 mgt1 strain, at 50.0 µM, stronger effect = higher value
Procedure, shortened: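 Compounds are added to genetically altered yeast, and growth is compared with cultures given vehicle alone to give percent inhibition.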

[4] = NCI Yeast Anticancer Drug Screen. Data for the cln2 rad14 strain (AID 165);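 note: 0% = growth equal to vehicle treated cultures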; conditions: S. cerevisiae cln2 rad14 strain, at 50.0 µM, stronger effect = higher value
Procedure, shortened: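 Relative to vehicle controls, growth inhibition of compound-treated cln2 rad14 yeast was recorded.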

[5] = NCI Yeast Anticancer Drug Screen. Data for the bub3 strain (AID 167); conditions: S. cerevisiae bub3 mutant strain, at 50.0 µM, stronger effect = higher value
Procedure, shortened: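 Yeast carrying a defined mutation is treated with each compound, and growth is compared with that of vehicle-exposed cells to give inhibition.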

[6] = NCI Yeast Anticancer Drug Screen. Data for the mlh1 rad18 strain (AID 175); conditions: S. cerevisiae mlh1 rad18 strain growth inhibition; at 50.0 µM; stronger effect = higher value
Procedure, shortened: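 Test agents were incubated with a yeast strain of defined genotype (DNA damage repair defect). Inhibition of growth was derived by comparison with vehicle-exposed cultures.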

Measured: growth inhibition

O=C(COc1ccc(Cl)c(Cl)c1)Nc1ccc[n+](Cc2ccc(S(=O)(=O)F)c(Cl)c2)c1
inactive: [1] 62%
active: [2] 94.3% | [3] 98.3% | [4] 95.8% | [5] 94.8% | [6] 99.5%

CC(C)CC(NC(=O)CF)C(=O)O (stereo not given)
inactive: [1] 3.45% | [2] 0.05% | [3] -4.7% | [4] 1.4% | [5] 4.05% | [6] -3.05%

CCOC(=O)C(Cc1ccc(N(CCCl)CCCl)cc1)NC(=O)C(C)NC(C)=O (stereo not given)
inactive: [1] 0.45% | [2] -7.3% | [3] -15.5% | [4] 15.7% | [5] -0.6% | [6] 7%

c1ccc(NC2CCN(C3(c4ccccc4)CCCCC3)CC2)cc1
inactive: [1] -17.9% | [2] -6.8% | [3] -6.85% | [4] -45.6% | [5] -1.75% | [6] -8.1%

O=[N+]([O-])c1ccc(Cl)c(OCCCOc2ccc(S(=O)(=O)F)cc2)c1
inactive: [1] -8.7% | [2] -6.9% | [3] 8.05% | [4] 3.7% | [5] -3.75% | [6] 7.85%

Cc1ccc(S(=O)(=O)OC2CC3c4ccccc4C2c2cccc[n+]23)cc1 (stereo not given)
inactive: [1] 68% | [2] 7.5% | [3] 36.4% | [4] -18.4% | [5] 8.8% | [6] 12.1%

Oc1cccc(-c2ccccc2)c1
inactive: [1] 20.5% | [2] 17.2% | [3] 20.3% | [4] 5.35% | [5] 30.1% | [6] 21.2%

COc1cc2c(c3oc4cccc(O)c4c(=O)c13)[C@@H]1C=CO[C@@H]1O2
inactive: [1] -11.6% | [2] -15.2% | [3] -7.05% | [4] 26.1% | [5] -8.7% | [6] -8.9%

CC(=O)Oc1ccc(CCN(C)C2CC3CCC2(C)C3(C)C)cc1OC(C)=O (stereo not given)
inactive: [1] 51.4% | [2] 21.4% | [3] 46.2% | [4] -11.2% | [5] 6.1% | [6] 41%

C=CCN1CC2CN=NC2(C#N)C1 (stereo not given)
inactive: [1] -10.8% | [2] 6.45% | [3] 0.65% | [4] -22.3% | [5] 6.7% | [6] -4.95%

O=C(CBr)OCCOC(=O)CBr
inactive: [1] 0.55% | [2] 18.4% | [3] -8.5% | [4] 14.4% | [5] 28.5% | [6] -3.95%

Cc1cccc(CCl)c1
inactive: [1] -7.05% | [2] -46.3% | [3] -23.3% | [4] -0.45% | [5] -40.9% | [6] -23.4%

COC1OCC(N=[N+]=[N-])C(OC)C1O (stereo not given)
inactive: [1] 18.8% | [2] -12.4% | [3] -3.1% | [4] -19.2% | [5] 5.65% | [6] -1.8%

C[Si](C)(C)CN(N=O)C(N)=O
inactive: [1] 1.55% | [2] 3.4% | [3] -3.45% | [4] -25.2% | [5] 3.95% | [6] 9.45%

CN1CCN(C)C1=Nc1ccccc1/C=C/C=C1C(=O)N(C)C(=O)N(C)C1=O
inactive: [1] 2.7% | [2] 8.5% | [3] 12.8% | [4] 12.2% | [5] -1.2% | [6] 14.8%

CC1(C)CN=C(Nc2ccc(F)c(Cl)c2)S1
inactive: [1] 12.9% | [2] 1.15% | [3] -17.9% | [4] 9.8% | [5] -24.7% | [6] -35.4%

CC(Cl)CN(CC(C)Cl)c1ccc2c(c1)Cc1ccccc1-2 (stereo not given)
inactive: [1] -20.8% | [2] -10.1% | [3] 2.65% | [4] -46.9% | [5] 23.1% | [6] 9%

NC(Cc1c[nH]c2cc([N+](=O)[O-])ccc12)C(=O)O (stereo not given)
inactive: [1] 13.8% | [2] 2.15% | [3] -33.9% | [4] -7.45% | [5] -43% | [6] -0.25%

C[C@H](CCC1SC1(C)C)C1CCC2(C)C3=C(CC[C@]12C)[C@@]1(C)CC[C@H](O)C(C)(C)C1CC3 (stereo not given in full)
inactive: [1] 9.85% | [2] -11.2% | [3] -11.2% | [4] -48.8% | [5] -5.2% | [6] 1.9%

CCOC(=O)C1=C(C)/C(=C\c2[nH]c(C)c(C(=O)OCC)c2C)N=C1C
inactive: [1] 8.95% | [2] 13.7% | [3] 23% | [4] 8.95% | [5] 19.5% | [6] 19.9%
